Compound activity deposited in PubChem by several laboratories.
GDH-TPI counter: counter-screen for M. tuberculosis FBA inhibitors: GDH-TPI coupled enzymes; AID 588335; inhibition, % at 4.8 µM; GDH-TPI coupled enzyme counterscreen, NADH absorbance; 360,000 compounds, 1.2% hits; in the data active means inhibition above about 30%
Rv3671c inh: Rv3671c (M. tuberculosis) protease inhibition; P9WHR9; 320,000 compounds, 0.048% hits; inhibition, % at 5.96 µM; AID 2606; in the data active means inhibition above about 38%;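 further: extracellular domain of Rv3671c used as enzyme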
SSB-PriA inh: K. pneumoniae PriA-SSBct interaction inhibition. AlphaScreen SSBct-PriA binding, biotinylated peptide. inhibition, % at 33 µM. 430,000 compounds, 0.6% hits. AID 1272365; in the data active means inhibition mostly above about 37%, no sharp cut-off; inactive means mostly below about 20%
Mtb bLac sens: beta-lactam sensitization of Mtb H37Rv; 330,000 compounds, 0.27% hits; inhibition, % at 25 µM; M. tuberculosis H37Rv growth with meropenem, percent inhibition; AID 434955; call rule not given here;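 further: growth measured after seven days incubation then overnight dye step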
FBA Mtb inh: Mtb fructose-bisphosphate aldolase inhibition | P9WQA3 | purified M. tuberculosis FBA, fluorescence read-out | inhibition, % at 1 µM | 360,000 compounds, 2.3% hits | AID 588726; in the data active means inhibition above about 27%
Target sequence (P9WQA3 whole entry, looked up): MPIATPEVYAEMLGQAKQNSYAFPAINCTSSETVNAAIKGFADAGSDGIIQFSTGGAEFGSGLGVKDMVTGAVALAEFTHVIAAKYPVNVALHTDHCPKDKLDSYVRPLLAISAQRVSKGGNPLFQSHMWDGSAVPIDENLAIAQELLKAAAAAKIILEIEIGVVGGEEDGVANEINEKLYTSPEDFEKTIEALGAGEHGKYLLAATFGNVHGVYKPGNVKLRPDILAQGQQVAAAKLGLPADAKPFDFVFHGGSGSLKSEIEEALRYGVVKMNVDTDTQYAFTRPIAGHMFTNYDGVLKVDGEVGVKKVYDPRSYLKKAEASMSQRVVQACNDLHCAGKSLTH
Mtb UGM inh: Mtb UDP-galactopyranose mutase inhibition | P9WIQ1 | purified UGM, fluorescence polarization probe displacement | inhibition, % at 10 µM | 320,000 compounds, 0.06% hits; in the data active means inhibition above about 10%, passing the limit was not always enough
Hits are given with their value; . = inactive; / = no result given; + = active, no number; ! = not confirmed by another sample. Most compounds without a hit are left out; they make up all but 3.2% or so of the library.

SMILES | GDH-TPI counter | Rv3671c inh | SSB-PriA inh | Mtb bLac sens | FBA Mtb inh | Mtb UGM inh
CC(=O)N1CCC(C(=O)NC2CC3CCC(C2)N3S(C)(=O)=O)CC1 (centres undefined) | / | / | . | / | / | /
CCOC(=O)c1c(NC(=O)CSc2nc3ccccc3s2)sc(C(C)=O)c1C | 33 | . | . | . | . | .
Cc1cc(N2CCOCC2)nc2ccc(NC(=O)C3CCC(C)CC3)cc12 (centres undefined) | . | . | . | . | . | .
CCN1C(=O)C(C)SC1=NS(=O)(=O)c1ccc(F)cc1 (centres undefined) | / | / | . | / | / | /
Cc1ccc(C=Nn2c(-c3cccc(Cl)c3)n[nH]c2=S)o1 | / | / | . | / | / | /
COc1ccccc1[C@@H]1C(c2ccccc2)=NN(c2ccc(Br)cc2)[C@H]1C(=O)N1CCOC1=O | . | / | . | / | 30 | /
CCCN1CCCc2cc(CCNS(=O)(=O)c3ccc(F)c(C)c3)ccc21 | / | / | 59 | / | / | /
Nc1nc(CN2CCCC2)cs1 | / | / | . | / | / | /
CCN1CCN(CCCNC(=O)c2cc3c(=O)oc4ccc(C)cc4c3s2)CC1 | . | . | . | . | . | .
O=C(CCc1nc2sc3c(c2c(=O)[nH]1)CCCCC3)N1CCN(c2ccc(Cl)cc2)CC1 | / | / | . | / | / | /
Cc1cc(C(C)(C)C)cc(S(=O)(=O)Nc2ccc(O)c(C(=O)O)c2)c1C | . | . | . | / | . | 17
Cc1cc(=O)oc2cc(OCC(=O)NCc3cccnc3)ccc12 | . | . | . | . | . | .
CC1CN(C(=O)c2cc3c(=O)n4ccccc4nc3n2C)CC(C)O1 (centres undefined) | . | . | . | . | + | .
O=C(Nc1ccc(C(F)(F)F)cc1[N+](=O)[O-])c1ccccc1 | / | / | . | / | / | /
CCOC(=O)C(NCc1ccccn1)(NC(=O)c1cccnc1)C(F)(F)F (centres undefined) | . | . | 51 | . | . | .
COc1cccc2sc(Nc3nnc(-c4ccc(Cl)cc4)o3)nc12 | / | / | . | / | / | /
COc1ccc(NC(=S)N=C(Nc2ccc(C)cc2)c2ccccc2)cc1 | / | / | 46.0 | / | / | /
CCN(CC)CCN(C(=O)c1ccc2ccccc2c1)c1nc2ccc(OC)cc2s1 | . | . | . | . | . | .
O=C1CCCC1=CNc1ccc(Cl)c([N+](=O)[O-])c1 | / | / | . | / | / | /
COc1ccc(/C=C/C(=O)Nc2ccc(C)c(S(=O)(=O)N3CCOCC3)c2)cc1 | 33 | . | . | . | . | /
CS(=O)(=O)c1sc2nc(-c3cccs3)cc(-c3ccccc3)c2c1N | 31 | . | . | . | . | .
CC(CCC(=O)O)=NNc1ccc([N+](=O)[O-])cc1[N+](=O)[O-] | / | / | . | / | / | /
CC(=O)NNC(=O)CN1C(=O)/C(=C/c2ccccc2)SC1=S | . | . | . | . | . | .
COc1ccccc1C(=O)NCc1ccnc(-c2ccsc2)c1 | / | / | . | / | / | /
COc1ccccc1NC(=O)Nc1c[nH]c2ccccc12 | / | / | . | / | / | /
SMILES | GDH-TPI counter | Rv3671c inh | SSB-PriA inh | Mtb bLac sens | FBA Mtb inh | Mtb UGM inh
Cc1ccc(-c2nc3sc(C#N)c(N)n3c(=O)c2C#N)cc1 | . | . | . | . | . | 13
N#CCc1ccc(-c2cccc3nccn23)cc1 | . | / | / | / | + | /
Cc1c(C(=O)N2CCOCC2)sc(NC(=O)c2ccc3c(c2)OCO3)c1C#N | 45 | . | . | . | . | .
CCN(CC)CCN(C(=O)/C=C/c1cccs1)c1nc2ccc(OC)cc2s1 | . | / | . | / | . | /
Oc1ccccc1NCC(O)Cn1ccc2ccccc21 (centres undefined) | . | . | 59.1 | . | . | .
O=C(C[C@@H]1C/C=C/C[C@H](Cc2ccc(F)cc2)C(=O)OC[C@H]2CCCN2C1=O)NCCO | / | / | . | / | / | /
CC(=O)c1ccc(N2CCN(C(=O)CCCn3c(=S)[nH]c4cc5c(cc4c3=O)OCO5)CC2)cc1 | 34.7 | . | . | . | . | .
COc1ccc(-c2cc(-c3ccccc3)nc(NN)n2)cc1OC | . | . | . | . | . | .
Cc1cc(=O)oc2cc(O)ccc12 | . | . | . | . | + | .
O=C(O)c1cc2ccc3cccc4ccc(c1)c2c34 | . | . | . | . | 168 | .
CCOc1ccc(NC(=O)Cn2cc(C(=O)c3ccco3)c3ccccc32)cc1 | . | . | . | . | . | .
COc1ccc(Nc2cc3n(c(=O)n2)CCc2cc(OC)c(OC)cc2-3)cc1 | . | . | . | . | . | .
O=C(c1ccco1)c1ccc(CNC(=O)C2(c3ccc(Cl)cc3)CCCC2)s1 | / | / | . | / | / | /
CC(=O)Oc1ccc2c(=O)c(/C=N/c3cc(=O)[nH]c(=S)[nH]3)coc2c1 | 54.4 | . | / | . | . | .
Cc1nn(S(=O)(=O)c2ccccc2[N+](=O)[O-])c(C)c1Sc1ccccc1 | / | / | 37 | / | / | /
Cc1c(N)cncc1C#N | / | / | . | / | / | /
O=C(CSc1cccc2cccnc12)NN=Cc1cccnc1 | / | / | 83.4 | / | / | /
CC(=O)Oc1cc2oc(=O)cc(C)c2cc1OC(C)=O | . | . | . | . | 173.4 | .
CCN(CC)C(=S)SC1=C(Cl)CS(=O)(=O)C1 | / | / | 98 | / | / | /
